The values that follow come from article PMC7862700, “An all-to-all approach to the identification of sequence-specific readers for epigenetic DNA modifications on cytosine”.

Experiment in all cases: DAPPL (digital affinity profiling via proximity ligation, sequencing); 10 mM Tris-HCl pH 7.5, 50 mM NaCl, 1 mM DTT, 4% glycerol, room temperature, 30 min; GST-TFs on glutathione beads, 16-mer random dsDNA library, 0.1% formaldehyde crosslink after washing; high values mean tight binding
Holding throughout (conditions): protein: recombinant; tags: N-terminal GST; dsDNA, one strand shown

In one test the target is T1, ELK1 (Homo sapiens, UniProt P19419 1-428).
T1 sequence: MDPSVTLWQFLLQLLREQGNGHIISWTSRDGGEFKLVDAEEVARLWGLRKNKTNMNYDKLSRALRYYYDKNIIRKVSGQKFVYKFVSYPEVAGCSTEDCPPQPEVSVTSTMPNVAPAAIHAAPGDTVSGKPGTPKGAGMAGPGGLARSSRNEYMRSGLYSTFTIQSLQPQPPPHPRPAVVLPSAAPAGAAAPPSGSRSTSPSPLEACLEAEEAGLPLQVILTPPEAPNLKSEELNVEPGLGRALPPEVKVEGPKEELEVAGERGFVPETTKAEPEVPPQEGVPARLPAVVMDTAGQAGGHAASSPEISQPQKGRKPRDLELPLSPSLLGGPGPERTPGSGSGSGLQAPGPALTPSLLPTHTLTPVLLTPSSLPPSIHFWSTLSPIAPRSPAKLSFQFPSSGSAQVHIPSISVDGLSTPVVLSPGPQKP
The method, boiled down:
(§1)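 GST fusions of human transcription factors were expressed in yeast and captured with glutathione beads. Once given DNA barcodes and pooled alongside a tag-only sample, they were incubated for 30 min at room temperature with 200 nmole of a random double-stranded 16-mer DNA library in Tris/NaCl/DTT/glycerol buffer, then washed, crosslinked (0.1% formaldehyde), proximity-ligated, PCR-amplified and sequenced on an Illumina NextSeq500. The binding signal of each hexamer is its read frequency for a factor divided by its frequency for the tag-only sample.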

In a further test the target is T2, GABPA (Homo sapiens, UniProt Q06546 1-454).
T2 sequence: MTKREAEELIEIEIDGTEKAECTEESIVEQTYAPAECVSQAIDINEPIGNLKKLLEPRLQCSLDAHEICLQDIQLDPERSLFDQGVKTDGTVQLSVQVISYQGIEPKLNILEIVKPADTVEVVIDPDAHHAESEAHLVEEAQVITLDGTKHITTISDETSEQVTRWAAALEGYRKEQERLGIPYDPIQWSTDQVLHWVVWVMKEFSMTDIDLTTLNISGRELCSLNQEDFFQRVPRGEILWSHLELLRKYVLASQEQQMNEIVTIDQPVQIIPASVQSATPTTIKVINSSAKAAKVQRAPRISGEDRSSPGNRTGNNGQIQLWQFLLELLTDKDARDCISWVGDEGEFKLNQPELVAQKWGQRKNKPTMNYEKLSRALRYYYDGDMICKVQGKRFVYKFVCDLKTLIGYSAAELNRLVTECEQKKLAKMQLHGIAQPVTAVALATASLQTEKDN
The gist of the method: as §1

The next test addresses T3, ERG (Homo sapiens, UniProt P11308 1-479).
T3 sequence: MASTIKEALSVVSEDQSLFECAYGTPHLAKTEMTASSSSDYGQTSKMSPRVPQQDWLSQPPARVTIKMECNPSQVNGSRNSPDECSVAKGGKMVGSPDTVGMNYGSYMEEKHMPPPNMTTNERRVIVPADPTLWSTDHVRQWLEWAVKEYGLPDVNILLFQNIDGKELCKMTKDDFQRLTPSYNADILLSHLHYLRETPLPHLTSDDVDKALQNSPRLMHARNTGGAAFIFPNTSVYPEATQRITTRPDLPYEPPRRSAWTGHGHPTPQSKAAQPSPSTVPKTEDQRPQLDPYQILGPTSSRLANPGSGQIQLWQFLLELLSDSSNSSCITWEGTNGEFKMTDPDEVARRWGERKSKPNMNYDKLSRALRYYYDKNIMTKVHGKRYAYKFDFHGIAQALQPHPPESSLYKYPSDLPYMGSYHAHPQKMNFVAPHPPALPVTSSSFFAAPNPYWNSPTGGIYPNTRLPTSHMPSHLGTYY
The method, boiled down:
as §1

Another test concerns the target ELF1 (Homo sapiens, UniProt P32519 1-619). The gist of the method:
as §1

Another test concerns the target T4, EHF (Homo sapiens, UniProt Q9NZC4 1-300).
T4 sequence: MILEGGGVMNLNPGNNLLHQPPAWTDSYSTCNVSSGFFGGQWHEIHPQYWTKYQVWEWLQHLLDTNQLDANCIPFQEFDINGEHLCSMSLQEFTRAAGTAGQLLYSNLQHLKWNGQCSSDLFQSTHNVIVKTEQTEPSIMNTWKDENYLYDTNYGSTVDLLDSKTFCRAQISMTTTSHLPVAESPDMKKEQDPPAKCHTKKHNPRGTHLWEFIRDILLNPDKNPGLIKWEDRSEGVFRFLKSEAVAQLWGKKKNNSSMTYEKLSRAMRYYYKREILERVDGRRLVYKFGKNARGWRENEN
The gist of the method:
as §1

The target of another test is SPI1 (Homo sapiens, UniProt P17947 1-270). The method, boiled down:
as §1

The next test deals with SPIB (Homo sapiens, UniProt Q01892 1-262). The method, boiled down: as §1
Sequence of SPIB (Q01892 whole entry): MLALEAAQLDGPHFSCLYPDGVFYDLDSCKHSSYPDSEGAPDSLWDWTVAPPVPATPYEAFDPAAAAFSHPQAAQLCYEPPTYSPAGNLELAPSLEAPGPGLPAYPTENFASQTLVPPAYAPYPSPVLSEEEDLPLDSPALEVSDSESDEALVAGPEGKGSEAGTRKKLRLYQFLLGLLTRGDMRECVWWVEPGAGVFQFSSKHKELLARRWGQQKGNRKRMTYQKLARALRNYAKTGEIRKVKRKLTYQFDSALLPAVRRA
Another test deals with T5, FEV (Homo sapiens, UniProt Q99581 1-238).
T5 sequence: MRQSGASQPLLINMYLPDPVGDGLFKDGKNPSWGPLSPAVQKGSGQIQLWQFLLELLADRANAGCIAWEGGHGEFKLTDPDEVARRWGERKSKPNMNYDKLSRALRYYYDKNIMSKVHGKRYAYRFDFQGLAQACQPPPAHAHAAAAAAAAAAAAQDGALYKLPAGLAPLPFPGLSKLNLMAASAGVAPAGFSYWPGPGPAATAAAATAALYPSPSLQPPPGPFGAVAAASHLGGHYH
The gist of the method:
as §1

In the next test the target is ETV5 (Homo sapiens, UniProt P41161 1-510). The gist of the method: as §1
Sequence of ETV5 (P41161 whole entry): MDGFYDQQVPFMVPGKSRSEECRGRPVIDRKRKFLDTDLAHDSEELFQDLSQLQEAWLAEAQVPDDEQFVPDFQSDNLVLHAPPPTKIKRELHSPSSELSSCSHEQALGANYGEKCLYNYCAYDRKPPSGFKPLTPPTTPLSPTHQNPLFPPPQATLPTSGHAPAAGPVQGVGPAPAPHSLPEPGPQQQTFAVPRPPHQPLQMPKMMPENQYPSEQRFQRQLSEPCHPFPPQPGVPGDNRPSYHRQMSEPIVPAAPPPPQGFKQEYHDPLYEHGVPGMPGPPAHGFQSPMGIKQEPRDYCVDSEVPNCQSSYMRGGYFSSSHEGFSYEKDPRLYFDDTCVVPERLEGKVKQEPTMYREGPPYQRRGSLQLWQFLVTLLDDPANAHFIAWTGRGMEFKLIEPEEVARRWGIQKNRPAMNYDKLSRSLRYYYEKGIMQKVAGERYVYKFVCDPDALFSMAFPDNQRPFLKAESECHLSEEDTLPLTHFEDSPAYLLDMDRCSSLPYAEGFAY
The next test deals with ELF4 (Homo sapiens, UniProt Q99607 1-663). The gist of the method: as §1
Sequence of ELF4 (Q99607 whole entry): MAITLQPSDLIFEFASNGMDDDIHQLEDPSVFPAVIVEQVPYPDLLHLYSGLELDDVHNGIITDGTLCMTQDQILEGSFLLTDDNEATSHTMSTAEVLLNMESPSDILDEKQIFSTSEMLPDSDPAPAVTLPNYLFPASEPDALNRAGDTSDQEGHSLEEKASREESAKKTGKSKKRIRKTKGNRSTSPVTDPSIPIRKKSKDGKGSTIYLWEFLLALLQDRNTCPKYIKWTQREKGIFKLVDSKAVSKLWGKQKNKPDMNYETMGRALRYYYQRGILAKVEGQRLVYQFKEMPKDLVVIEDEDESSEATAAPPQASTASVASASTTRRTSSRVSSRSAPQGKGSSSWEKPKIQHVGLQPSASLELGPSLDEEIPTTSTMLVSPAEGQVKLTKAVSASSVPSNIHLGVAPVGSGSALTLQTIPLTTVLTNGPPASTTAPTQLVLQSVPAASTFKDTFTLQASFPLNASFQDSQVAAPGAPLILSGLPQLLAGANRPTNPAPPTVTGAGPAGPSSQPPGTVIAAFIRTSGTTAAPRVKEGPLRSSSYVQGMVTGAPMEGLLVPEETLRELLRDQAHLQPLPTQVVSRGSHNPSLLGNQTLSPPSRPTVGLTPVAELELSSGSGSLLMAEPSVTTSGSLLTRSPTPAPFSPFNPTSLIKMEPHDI
A further test addresses T6, ETV2 (Homo sapiens, UniProt O00321 1-342).
T6 sequence: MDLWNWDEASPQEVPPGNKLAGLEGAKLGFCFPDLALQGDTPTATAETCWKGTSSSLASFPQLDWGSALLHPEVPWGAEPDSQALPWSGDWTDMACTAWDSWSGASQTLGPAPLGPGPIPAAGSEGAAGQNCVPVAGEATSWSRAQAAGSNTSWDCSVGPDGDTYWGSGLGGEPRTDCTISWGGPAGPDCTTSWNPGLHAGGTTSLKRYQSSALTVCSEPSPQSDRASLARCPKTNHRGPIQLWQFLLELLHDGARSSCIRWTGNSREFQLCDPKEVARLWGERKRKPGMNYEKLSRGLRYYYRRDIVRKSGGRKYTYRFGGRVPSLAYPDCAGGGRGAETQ
The method, boiled down:
as §1

In a further test the target is T7, ELF3 (Homo sapiens, UniProt P78545 1-371).
T7 sequence: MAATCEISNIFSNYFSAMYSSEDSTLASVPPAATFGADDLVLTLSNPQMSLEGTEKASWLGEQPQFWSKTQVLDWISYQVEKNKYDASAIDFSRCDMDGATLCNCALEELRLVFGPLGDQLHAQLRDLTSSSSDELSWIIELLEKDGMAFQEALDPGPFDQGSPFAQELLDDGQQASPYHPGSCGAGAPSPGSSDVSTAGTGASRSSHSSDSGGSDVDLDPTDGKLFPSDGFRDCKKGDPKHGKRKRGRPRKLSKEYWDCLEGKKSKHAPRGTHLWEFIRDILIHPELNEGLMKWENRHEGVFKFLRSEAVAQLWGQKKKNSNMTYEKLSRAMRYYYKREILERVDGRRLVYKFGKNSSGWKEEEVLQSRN
The method, boiled down:
as §1

A further test concerns the target ETV1 (Homo sapiens, UniProt P50549 1-477). The method, boiled down: as §1
A further test deals with T8, ERF (Homo sapiens, UniProt P50548 1-548).
T8 sequence: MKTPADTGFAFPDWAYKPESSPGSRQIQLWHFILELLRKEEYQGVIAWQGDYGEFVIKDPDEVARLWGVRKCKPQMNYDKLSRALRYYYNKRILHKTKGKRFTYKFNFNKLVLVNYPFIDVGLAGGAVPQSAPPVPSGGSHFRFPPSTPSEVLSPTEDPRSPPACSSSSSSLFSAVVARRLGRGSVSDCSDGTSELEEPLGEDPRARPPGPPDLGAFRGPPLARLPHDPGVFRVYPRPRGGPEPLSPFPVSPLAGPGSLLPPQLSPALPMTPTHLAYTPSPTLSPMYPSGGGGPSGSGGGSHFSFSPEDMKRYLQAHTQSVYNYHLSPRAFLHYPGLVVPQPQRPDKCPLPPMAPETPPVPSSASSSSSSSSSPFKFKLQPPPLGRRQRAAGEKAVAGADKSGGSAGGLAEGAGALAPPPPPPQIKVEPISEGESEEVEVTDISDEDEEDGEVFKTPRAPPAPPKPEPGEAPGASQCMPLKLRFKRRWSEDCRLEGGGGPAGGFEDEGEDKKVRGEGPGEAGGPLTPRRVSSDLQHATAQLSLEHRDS
The method, boiled down:
as §1

A further test has as its target T9, ETV3 (Homo sapiens, UniProt P41162-2 1-143).
T9 sequence: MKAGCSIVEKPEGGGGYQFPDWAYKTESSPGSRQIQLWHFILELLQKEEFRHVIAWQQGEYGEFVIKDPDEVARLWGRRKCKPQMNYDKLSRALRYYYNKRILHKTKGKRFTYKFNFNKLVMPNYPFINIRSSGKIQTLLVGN
The method, boiled down: as §1

Sequence of ETV1 (P50549 whole entry): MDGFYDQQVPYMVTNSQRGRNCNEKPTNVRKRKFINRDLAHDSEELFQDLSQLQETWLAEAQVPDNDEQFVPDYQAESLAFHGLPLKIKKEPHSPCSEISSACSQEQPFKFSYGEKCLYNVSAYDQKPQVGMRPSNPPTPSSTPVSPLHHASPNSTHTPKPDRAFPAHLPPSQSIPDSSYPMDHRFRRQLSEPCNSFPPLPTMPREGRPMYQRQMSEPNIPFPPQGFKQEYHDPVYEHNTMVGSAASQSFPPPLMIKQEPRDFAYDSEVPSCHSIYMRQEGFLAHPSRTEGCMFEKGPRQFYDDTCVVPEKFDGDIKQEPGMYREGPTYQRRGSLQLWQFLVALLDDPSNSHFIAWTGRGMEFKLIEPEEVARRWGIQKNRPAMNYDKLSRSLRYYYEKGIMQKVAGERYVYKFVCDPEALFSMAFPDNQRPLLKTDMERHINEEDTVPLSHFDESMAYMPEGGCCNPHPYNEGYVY
Sequence of ELF1 (P32519 whole entry): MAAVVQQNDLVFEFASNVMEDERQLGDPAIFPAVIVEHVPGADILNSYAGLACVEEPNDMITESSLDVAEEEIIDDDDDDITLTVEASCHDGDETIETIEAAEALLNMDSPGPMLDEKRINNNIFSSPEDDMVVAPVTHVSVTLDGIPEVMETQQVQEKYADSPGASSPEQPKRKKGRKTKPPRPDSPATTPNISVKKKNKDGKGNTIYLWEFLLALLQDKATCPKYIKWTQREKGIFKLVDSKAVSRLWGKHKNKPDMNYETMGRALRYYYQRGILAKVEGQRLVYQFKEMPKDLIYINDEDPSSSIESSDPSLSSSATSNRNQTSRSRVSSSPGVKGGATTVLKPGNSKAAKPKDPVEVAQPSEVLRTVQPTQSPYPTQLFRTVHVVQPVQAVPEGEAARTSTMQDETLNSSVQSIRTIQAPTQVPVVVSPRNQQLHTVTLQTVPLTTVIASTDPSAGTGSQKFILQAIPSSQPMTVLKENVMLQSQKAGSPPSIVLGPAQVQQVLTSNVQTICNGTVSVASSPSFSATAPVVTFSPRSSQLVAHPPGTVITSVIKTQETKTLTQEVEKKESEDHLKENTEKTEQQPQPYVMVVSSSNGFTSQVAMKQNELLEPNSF

Regarding TCGTAT, the binding signal with ELK1 is 1.08 fold enrichment (6-mer frequency, TF over GST control); with GABPA, 1.01 fold enrichment (6-mer frequency, TF over GST control); with ERG, 1.03 fold enrichment (6-mer frequency, TF over GST control); in the test with ELF1 it was 1.03 fold enrichment (6-mer frequency, TF over GST control); with EHF, 1 fold enrichment (6-mer frequency, TF over GST control); with SPI1, 1.02 fold enrichment (6-mer frequency, TF over GST control). The binding signal with SPIB is 1.07 fold enrichment (6-mer frequency, TF over GST control); with FEV, 1.05 fold enrichment (6-mer frequency, TF over GST control); with ETV5, 1.02 fold enrichment (6-mer frequency, TF over GST control); with ELF4 it was 1.02 fold enrichment (6-mer frequency, TF over GST control); in the test with ETV2, 1.12 fold enrichment (6-mer frequency, TF over GST control); with ELF3 it was 1.05 fold enrichment (6-mer frequency, TF over GST control). Further, the binding signal in the test with ETV1 was 1 fold enrichment (6-mer frequency, TF over GST control); with ERF, 1.06 fold enrichment (6-mer frequency, TF over GST control); with ETV3 it was 1.05 fold enrichment (6-mer frequency, TF over GST control).
